From PubChem BioAssay
Mdm2 MdmX PPI: inhibitors of human Mdm2/MdmX interaction; O15151+Q00987; SaOS-2 split-luciferase Mdm2/MdmX complementation, luminescence; inhibition, % at 8 µM; hit rate 3% among 330,000;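 active = inhibition of at least 50% at 8 µM in the primary screen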
Target sequence (O15151 whole entry, looked up): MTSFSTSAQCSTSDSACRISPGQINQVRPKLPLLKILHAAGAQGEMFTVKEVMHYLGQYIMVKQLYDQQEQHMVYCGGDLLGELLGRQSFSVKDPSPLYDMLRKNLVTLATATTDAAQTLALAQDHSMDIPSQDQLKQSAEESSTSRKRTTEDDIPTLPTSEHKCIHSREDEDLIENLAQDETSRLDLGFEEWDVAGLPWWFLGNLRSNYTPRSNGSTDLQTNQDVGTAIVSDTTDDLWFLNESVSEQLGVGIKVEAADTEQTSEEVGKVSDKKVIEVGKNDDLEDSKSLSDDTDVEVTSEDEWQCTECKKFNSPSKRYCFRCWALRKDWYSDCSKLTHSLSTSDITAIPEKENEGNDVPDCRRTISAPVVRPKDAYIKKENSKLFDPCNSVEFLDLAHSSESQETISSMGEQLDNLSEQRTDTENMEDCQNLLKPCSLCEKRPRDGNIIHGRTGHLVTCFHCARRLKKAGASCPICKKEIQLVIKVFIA
Target sequence (Q00987 whole entry, looked up): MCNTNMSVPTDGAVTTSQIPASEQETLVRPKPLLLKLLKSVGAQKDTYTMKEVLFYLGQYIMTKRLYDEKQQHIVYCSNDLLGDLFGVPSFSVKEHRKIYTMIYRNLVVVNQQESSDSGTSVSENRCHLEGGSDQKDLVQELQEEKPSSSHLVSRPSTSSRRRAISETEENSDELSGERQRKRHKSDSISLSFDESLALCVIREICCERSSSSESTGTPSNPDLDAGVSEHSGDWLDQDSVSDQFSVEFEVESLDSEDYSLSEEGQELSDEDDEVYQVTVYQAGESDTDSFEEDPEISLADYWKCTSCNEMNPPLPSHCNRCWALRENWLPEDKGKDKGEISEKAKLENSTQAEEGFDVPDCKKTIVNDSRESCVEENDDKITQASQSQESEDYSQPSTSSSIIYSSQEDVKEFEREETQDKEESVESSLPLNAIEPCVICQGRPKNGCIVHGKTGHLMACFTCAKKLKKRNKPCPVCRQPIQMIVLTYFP
Jurkat NFkB inh: lowers PMA/ionomycin-induced NF-kB signal in Jurkat cells | PMA/ionomycin-induced NF-kB luciferase reporter, luminescence | inhibition, % at 4 µM | hit rate 0.53% among 330,000; in the data active = inhibition above about 50%
Beta apoptosis: blocks beta cell apoptosis; INS-1E cytokine-induced death, ATP luminescence, 48 h; percent of positive-control rescue, neutral wells zero; hit rate 0.8% among 300,000; AID 435005; protection from apoptosis, % (concentration not given with the values);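 active = Every replicate reaches about 75%, or at least half do and their mean reaches it too, limit read from the data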;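 note: 0% = cytokine-treated negative control wells and 100% = positive control rescue; higher means more ATP so stronger rescue from cytokine killing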
Gli-Sufu block: blocks Gli-Sufu signaling in a luciferase reporter | inhibition, % at 5 µM | AID 588413 | Sufu-KO-LIGHT fibroblasts, Gli luciferase reporter luminescence | hit rate 0.74% among 340,000;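 active = inhibition above about 55%, limit read from the data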;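 note: 0% = DMSO-treated cells and 100% = wells with medium but no cells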
697 NFkB inh: inhibitors of the PMA/ionomycin-induced NF-kB reporter in 697 B cells | hit rate 0.33% among 330,000 | 697 B-cell NF-kB luciferase reporter, 16 h | AID 435022 | inhibition, % at 4 µM; in the data active = inhibition above about 35%
Mdm2-MdmX conf: human Mdm2/MdmX binding inhibition, confirmed. hit rate 55% among 10,000. luminescent assay. shares compounds with Mdm2 MdmX PPI. AID 489028. inhibition, % at 8 µM; in the data active = inhibition above about 40%
Full FLuc ctr: counter-screen for Mdm2/MdmX inhibitors: full-length luciferase; shares compounds with Mdm2 MdmX PPI; AID 504607; hit rate 77% among 6,200; SaOS-2 full-length luciferase counterscreen, luminescence; inhibition, % at 8 µM;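 active = mean inhibition at 8 µM reaching about 37%, which flags the compound as non-specific, limit read from the data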;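 note: p53-null SaOS-2 cells with luciferase driven by a doxycycline-inducible promoter; compound on cells about two nights before reading with doxycycline added after day one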
An asterisk follows results filed as active. Shown are actives, neighbours in structure and some others; about 4% of the full set was active somewhere.

`Cc1nc2c3ccccc3n(Cc3ccccc3F)c2s1` gave Mdm2 MdmX PPI 4, Jurkat NFkB inh 10, Beta apoptosis -16, Gli-Sufu block 3 and 697 NFkB inh -12.
Screening CC(=O)c1cccc(NC(=S)N2CCN(CCN3C(=O)c4cccc5cccc(c45)C3=O)CC2)c1 returned Mdm2 MdmX PPI 65*, Jurkat NFkB inh -7, Beta apoptosis 48, Gli-Sufu block 6, 697 NFkB inh -9 and Mdm2-MdmX conf -29.
COc1ccc(NS(=O)(=O)c2csc(C(=O)N3CCCC3)c2)c(OC)c1 was read as Mdm2 MdmX PPI 12, Jurkat NFkB inh 6, Beta apoptosis 2, Gli-Sufu block 11 and 697 NFkB inh -11.
Screening Cc1cccc(NC(=O)c2cc(-c3ccc(C)s3)nc3ccccc23)n1 returned Mdm2 MdmX PPI 73*, Jurkat NFkB inh 15, Beta apoptosis 9, Gli-Sufu block -4, 697 NFkB inh 17, Mdm2-MdmX conf 59* and Full FLuc ctr 83*.
For COc1cc(OC)cc(-c2c(-c3ccc(F)cc3)c3cc(-c4cnc(OC)nc4)ccc3n2C)c1 the results were Mdm2 MdmX PPI 57*, Jurkat NFkB inh 13, Beta apoptosis 1, Gli-Sufu block 18, 697 NFkB inh 14, Mdm2-MdmX conf 54* and Full FLuc ctr 42*.
Screening Cc1ccc(-n2cc(CNC(C)c3cnn(C)c3C)c(-c3ccc(F)cc3)n2)cc1 (centres undefined) returned Mdm2 MdmX PPI 42, Jurkat NFkB inh 8, Beta apoptosis 6, Gli-Sufu block -2 and 697 NFkB inh 5.
Screening COc1ccc(-c2csc3nc(C)nc(N4CCCCC4)c23)cc1OC returned Mdm2 MdmX PPI 65*, Jurkat NFkB inh 6, Beta apoptosis 0, Gli-Sufu block 1, 697 NFkB inh 24 and Mdm2-MdmX conf 32.
`CCC1=NNc2cccc3c(OC)ccc1c23` gave Mdm2 MdmX PPI 62*, Jurkat NFkB inh 6, Beta apoptosis -4, 697 NFkB inh 2 and Mdm2-MdmX conf 24.
CCOc1ccc(C(=O)Nc2cc(-c3nc4ccccc4[nH]3)ccc2C)cc1[N+](=O)[O-] was read as Mdm2 MdmX PPI 45, Jurkat NFkB inh -10, Beta apoptosis 0, Gli-Sufu block 1 and 697 NFkB inh 5.
`Cc1ccc2[nH]c(=O)c(COC(=O)c3cccs3)cc2c1` gave Mdm2 MdmX PPI 51*, Jurkat NFkB inh -1, Beta apoptosis 0, Gli-Sufu block 4, 697 NFkB inh 21 and Mdm2-MdmX conf 9.
C#CCOCCOCCOCCNc1nc(OC)nc(N2CCN(C(=O)[C@H](CCC(=O)O)n3cc(C(N)CO)nn3)CC2)n1 (some centres undefined) was read as Mdm2 MdmX PPI 24, Jurkat NFkB inh 10, Beta apoptosis -4, Gli-Sufu block 27 and 697 NFkB inh -3.
Screening COc1ccccc1N1CCN(C2CCN(C3CCC(c4ccccc4)CC3)CC2)CC1 (centres undefined) returned Mdm2 MdmX PPI 60*, Jurkat NFkB inh 1, Beta apoptosis -10, 697 NFkB inh 8 and Mdm2-MdmX conf 29.
Cc1ccc(/C=N/Nc2cc(C)nc(NCc3ccccc3)n2)cc1 was read as Mdm2 MdmX PPI 47, Jurkat NFkB inh 17, Beta apoptosis 28, Gli-Sufu block 7 and 697 NFkB inh 1.
Screening Cc1cccc(/C=C/c2onc(C)c2[N+](=O)[O-])n1 returned Mdm2 MdmX PPI 100*, Jurkat NFkB inh 4, Beta apoptosis -7, Gli-Sufu block -3, 697 NFkB inh -5, Mdm2-MdmX conf 71* and Full FLuc ctr 22.
Screening CCCCNc1c(-c2ccc(OC)c(SC3CCCCC3)c2)nc2cc(C)ccn12 returned Mdm2 MdmX PPI 64*, Jurkat NFkB inh 5, Beta apoptosis 18, Gli-Sufu block 24, 697 NFkB inh -7 and Mdm2-MdmX conf 21.
For CN1C(=O)C(O)(C2COC(C)(C)CC2=O)c2cc(Br)ccc21 (centres undefined) the results were Mdm2 MdmX PPI 53*, Jurkat NFkB inh 3, Beta apoptosis -5, Gli-Sufu block 1, 697 NFkB inh 9 and Mdm2-MdmX conf 29.
Screening Cn1c(SCC(=O)c2ccc3c(c2)NC(=O)CO3)nc2ccccc21 returned Mdm2 MdmX PPI 14, Jurkat NFkB inh 2, Beta apoptosis -4, Gli-Sufu block -7 and 697 NFkB inh -2.
Screening Cc1ccc(C(=O)n2c(N)nc3ccccc32)cc1 returned Mdm2 MdmX PPI 52*, Jurkat NFkB inh 10, Beta apoptosis 20, Gli-Sufu block -31, 697 NFkB inh -63, Mdm2-MdmX conf 44* and Full FLuc ctr 98*.
`CCC(=O)NC(c1ccccc1OC)c1ccc2cccnc2c1O` (centres undefined) gave Mdm2 MdmX PPI 70*, Jurkat NFkB inh 30, Beta apoptosis 109*, Gli-Sufu block 49, 697 NFkB inh -17, Mdm2-MdmX conf 60* and Full FLuc ctr 32.
`Cc1cccc(NC(=O)CSc2cccc3cccnc23)c1C` gave Mdm2 MdmX PPI -7, Jurkat NFkB inh -11, Beta apoptosis -7, Gli-Sufu block 9 and 697 NFkB inh -2.
For Cc1ccc(C(c2cc(Cl)c3cccnc3c2O)N2CCN(C)CC2)cc1 (centres undefined) the results were Mdm2 MdmX PPI 69*, Jurkat NFkB inh 33, Beta apoptosis 52, Gli-Sufu block -19, 697 NFkB inh -44, Mdm2-MdmX conf 57* and Full FLuc ctr 32.
COc1ccc(CN2C(=O)[C@H]3Cc4c([nH]c5ccccc45)C(C)(C)N3C2=O)cc1 was read as Mdm2 MdmX PPI 25, Jurkat NFkB inh 11, Beta apoptosis -3, Gli-Sufu block 0 and 697 NFkB inh 8.
Screening COc1ccc(NC(=O)N2CCCC2C(=O)NCCc2ccccc2)cc1 (centres undefined) returned Mdm2 MdmX PPI -19, Jurkat NFkB inh -3, Beta apoptosis -8, Gli-Sufu block -14 and 697 NFkB inh 8.
Screening COc1ccc(NC(=O)C2CCN(S(=O)(=O)c3ccc(N4CCCC4=O)cc3)CC2)c(OC)c1 returned Mdm2 MdmX PPI 11, Jurkat NFkB inh 0, Beta apoptosis -7, Gli-Sufu block 39 and 697 NFkB inh 10.
Screening Cc1cc(C)c2oc(-c3ccc(C)c(NC(=S)NC(=O)c4cccs4)c3)nc2c1 returned Mdm2 MdmX PPI 77*, Jurkat NFkB inh -51, Beta apoptosis -3, Gli-Sufu block 5, 697 NFkB inh -49 and Mdm2-MdmX conf 0.
Screening CC(C)C[C@H](NC(=O)c1nc[nH]c1C(=O)N[C@@H](CC(C)C)C(=O)OC(C)(C)C)C(=O)OCc1ccccc1 returned Mdm2 MdmX PPI 64*, Jurkat NFkB inh 14, Beta apoptosis inconclusive, Gli-Sufu block 15, 697 NFkB inh 15 and Mdm2-MdmX conf -11.
Screening Nc1ccc2nc(SCc3ccccc3F)sc2c1 returned Mdm2 MdmX PPI -74, Jurkat NFkB inh 11, Beta apoptosis -1, Gli-Sufu block -60 and 697 NFkB inh -20.
Cc1ccc2[nH]c3c(c2c1)CCCC3C(N)=O (centres undefined) was read as Mdm2 MdmX PPI -1, Jurkat NFkB inh -4, Beta apoptosis -2, Gli-Sufu block -14 and 697 NFkB inh 17.
